Assay results from PubChem BioAssay AID1159580 (chemical genetic matrix, 2015).
The whole screen tested about 5,500 compounds, of which about 2,000 (36%) were called active. Roughly 18% stayed inconclusive and do not appear here. No stated cut-off is given here; in the data, active means normalized growth mostly below about 0.91 (no sharp cut-off); inconclusive means no clear call, values can overlap the other calls; inactive means mostly above about 0.92. The list shows a part of the results.

Test: chemical genetic growth profiling, strain panel (AID 1159580);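 further: tested at 20 µM; growth read once vehicle control cultures reached saturation at 30 °C; 1 = growth at the plate median or of vehicle wells; lower values mean less growth of the strain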
Conditions: S. cerevisiae deletion strains, growth OD

Measured: normalized growth

CN1Cc2c(ccc3c2OCO3)C2C(O)Cc3cc4c(cc3C21)OCO4 (stereo not given)
inactive: locus YAL013W, strain DEP1, active compounds read low 0.992 | locus YBR021W, strain FUR4, active compounds read low 0.939 | locus YBR229C, strain ROT2, active compounds read low 1 | locus YCL029C, strain bik1, active compounds read low 1.03 | locus YDL035C, strain GPR1, active compounds read low 0.985 | locus YDL074C, strain BRE1, active compounds read low 0.982 | locus YDL101C, strain DUN1, active compounds read low 0.996 | locus YDL134C, strain PPH21, active compounds read low 0.977 | locus YDL185W, strain tfp1, active compounds read low 1.02 | locus YDL192W, strain arf1, active compounds read low 0.999 | locus YDR101C, strain arx1, active compounds read low 0.999 | locus YDR162C, strain NBP2, active compounds read low 0.991 | locus YDR318W, strain mcm21, active compounds read low 0.998 | locus YDR388W, active compounds read low 0.987 | locus YDR502C, strain sam2, active compounds read low 0.984 | locus YEL061C, strain CIN8, active compounds read low 0.992 | locus YER110C, active compounds read low 1.01 | locus YER155C, strain BEM2, active compounds read low 0.997 | locus YER167W, strain BCK2, active compounds read low 0.989 | locus YGL078C, strain dbp3, active compounds read low 1.02 | locus YGL086W, strain mad1, active compounds read low 0.989 | locus YGL248W, strain PDE1, active compounds read low 0.995 | locus YGR078C, strain PAC10, active compounds read low 0.998 | locus YGR135W, strain pre9, active compounds read low 0.98 | locus YGR252W, strain gcn5, active compounds read low 0.96 | locus YHR030C, strain SLT2, active compounds read low 0.999 | locus YHR079C, strain IRE1 (second series), active compounds read low 1.01 | locus YHR094C, strain hxt1, active compounds read low 1.01 | locus YHR129C, strain ARP1, active compounds read low 0.994 | locus YHR200W, strain rpn10, active compounds read low 1 | locus YIL066C, strain RNR3, active compounds read low 1 | locus YIL073C, strain SPO22, active compounds read low 1.04 | locus YIL125W, strain kgd1, active compounds read low 1.02 | locus YIR030C, strain dcg1, active compounds read low 1 | locus YJL095W, strain BCK1, active compounds read low 0.985 | locus YJL134W, strain LCB3, active compounds read low 1.01 | locus YJL168C, strain set2, active compounds read low 1 | locus YJL187C, strain SWE1 (second series), active compounds read low 1 | locus YJR043C, strain POL32, active compounds read low 1.01 | locus YJR075W, strain HOC1, active compounds read low 0.983 | locus YKL009W, strain mrt4, active compounds read low 1.01 | locus YKL068W, active compounds read low 1 | locus YKL085W, strain MDH1 (second series), active compounds read low 1.01 | locus YKL085W, strain MDH1, active compounds read low 1.01 | locus YKL190W, strain CNB1, active compounds read low 0.988 | locus YKR001C, strain vps1, active compounds read low 0.997 | locus YLR039C, strain RIC1, active compounds read low 0.977 | locus YLR058C, strain SHM2, active compounds read low 0.992 | locus YLR102C, strain apc9, active compounds read low 1.01 | locus YLR262C, strain YPT6, active compounds read low 0.981 | locus YLR268W, strain sec22, active compounds read low 1 | locus YLR330W, strain CHS5, active compounds read low 1.01 | locus YLR342W, strain FKS1 (second series), active compounds read low 0.982 | locus YLR371W, strain rom2, active compounds read low 1.01 | locus YLR418C, strain cdc73, active compounds read low 0.956 | locus YML016C, strain PPZ1, active compounds read low 1 | locus YML032C, strain rad52, active compounds read low 0.991 | locus YML124C, strain tub3, active compounds read low 1.02 | locus YMR078C, strain ctf18, active compounds read low 1.01 | locus YMR223W, strain ubp8, active compounds read low 0.998 | locus YMR307W, strain GAS1, active compounds read low 0.95 | locus YNL067W, strain RPL9B, active compounds read low 0.994 | locus YNL128W, strain TEP1, active compounds read low 0.996 | locus YNL233W, strain BNI4, active compounds read low 1 | locus YNL250W, strain rad50, active compounds read low 1.02 | locus YNL271C, strain bni1, active compounds read low 1.02 | locus YNL298W, strain CLA4, active compounds read low 1.03 | locus YNL307C, strain MCK1, active compounds read low 1.02 | locus YNL322C, strain KRE1, active compounds read low 0.999 | locus YNR052C, strain pop2, active compounds read low 0.997 | locus YOL006C, strain TOP1, active compounds read low 0.92 | locus YOL012C, strain htz1 1.21 | locus YOL147C, strain pex11, active compounds read low 1 | locus YOR061W, strain CKA2, active compounds read low 1 | locus YOR069W, strain VPS5, active compounds read low 1 | locus YOR136W, strain idh2, active compounds read low 1.04 | locus YOR144C, strain elg1, active compounds read low 1.01 | locus YOR184W, strain ser1, active compounds read low 0.984 | locus YOR316C, strain cot1, active compounds read low 1.01 | locus YPL055C, strain LGE1, active compounds read low 0.978 | locus YPR119W, strain clb2, active compounds read low 1.01 | locus YPR141C, strain kar3, active compounds read low 1.01 | locus YPR163C, strain tif3, active compounds read low 1.04 | locus YPR167C, strain met16, active compounds read low 1.01 | strain wtn01, active compounds read low 1
